From PubChem BioAssay AID624134 (Broad Institute, 2012)
Hit rate of the full screen: of about 1,600 compounds, about 1,100 (69%) were called active. The set was probably picked from earlier hits. A selection follows. Entries that show only a call come without a potency. Potency and affinity values are given separately. Inconclusive results are not listed.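 How the source made its calls: active means signal drop with fitted half-maximal concentration no higher than twice the top valid tested concentration; inconclusive means flat curve with 30 to 70% signal loss, or poor fit; inactive means the rest, including signal rises and flat curves within 30%.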

experiment: loss of viability in HepG2 cells – cell-based, CellTiter-Glo, cherry-picked, cytotoxicity control for Shn3 inhibitor project, dose response (AID 624134); details: CellTiter-Glo ATP luminescence, 48 h; series mostly up to 35 µM

| Structure (SMILES) | outcome |
| --- | --- |
| CC(C)CCNC(=O)c1cc2c(=O)[nH]c3ccccc3c2s1 | inactive |
| Cc1ccc(OC(=O)CCC(=O)Oc2ccc(C)cc2C)c(C)c1 | inactive |
| CCCC(c1nnnn1Cc1ccc(OC)cc1)N1CCN(c2ccccc2)CC1 (stereo not given) | inactive |
| CCOC(=O)C1CCN(C(=O)c2ccc(OCC(=O)Nc3cccc(C(F)(F)F)c3)c(OC)c2)CC1 | inactive |
| Cc1ccccc1N/C(=N/S(=O)(=O)c1ccccc1)c1ccc(F)cc1 | inactive |
| CCOC(=O)C1CCCN(S(=O)(=O)c2ccc(S(=O)(=O)N(CC)CC)cc2)C1 (stereo not given) | inactive |
| Cc1ccc(CNC(=O)CSc2c3c(nc4ccc(Cl)cc24)CCCC3)o1 | inactive |
| CC1=NOC(=O)/C1=C\c1ccc(-c2cc(Cl)ccc2Cl)o1 | inactive |
| CCOc1cc(/C=C2\C(=O)ON=C2C)ccc1OCc1ccccc1 | inactive |
| O=C(CSc1nc2c(c(=O)n1-c1ccc(Br)cc1)SCC2)NCc1ccco1 | inactive |
| Cc1cc(-n2c(C)cc(C(=O)CSc3nncn3C)c2C)no1 | inactive |
| CCCC(=O)NC(=S)Nc1ccc(N2CCN(C(=O)c3cccs3)CC2)cc1 | inactive |
| O=C(NCCc1ccccc1)c1ccc2c(c1)OCCO2 | inactive |
| CCOC(=O)c1c(NC(=O)c2nn(CC)cc2Br)sc(C)c1C | inactive |
| CCOC(=O)c1sc(NC(=O)CCCn2nc([N+](=O)[O-])c(Cl)c2C)c(C(=O)OCC)c1C | inactive |
| COc1ccccc1N1CCN(c2ncc(C(=O)N3CCN(c4cccc(Cl)c4)CC3)c3ccccc23)CC1 | inactive |
| O=C(Nc1cccc(S(=O)(=O)NC2=NCCC2)c1)C1CC(=O)N(c2ccc3c(c2)OCCO3)C1 (stereo not given) | inactive |
| C=C1C(=O)[C@@]23[C@H](O)C[C@@H]4C(C)(C)CC[C@H](O)[C@]4(C)[C@@H]2C[C@H](O)[C@@H]1[C@H]3O | inactive |
| CCc1c(O)nc(SCC(=O)Nc2ccccc2)n(-c2ccccc2)c1=O | inactive |
| O=C(CSc1nc2[nH]ncc2c(=O)[nH]1)Nc1ccccc1C(F)(F)F | inactive |

| Structure (SMILES) | outcome |
| --- | --- |
| O=C(NCCNC(=O)Oc1cccc2ccccc12)Oc1cccc2ccccc12 | inactive |
| COc1cc2ncnc(N[C@H](C)c3ccccc3)c2cc1OC | inactive |
| Cc1cc(C)n(-c2cc(-n3nc(C)cc3C)ncn2)n1 | inactive |
| CCn1c(C)cc(C(=O)COC(=O)c2ccccc2[N+](=O)[O-])c1C | inactive |
| CS(=O)(=O)c1ccc(C(=O)OCC(=O)N2CCOCC2)cc1[N+](=O)[O-] | inactive |
| COc1ccc(C(=O)OCC(=O)Nc2ncc([N+](=O)[O-])s2)cc1OC | inactive |
| C=C1C(=O)C23C(O)C1CCC2C12COC3(O)C(O)C1C(C)(C)CCC2O (stereo not given) | inactive |
| CCO[C@@H]1OC(C(=O)NC2CC2)=C[C@H](c2coc3ccccc3c2=O)[C@H]1CCCO | inactive |
| CCCCCCCCCCOC(=O)Cn1c(COc2ccc(OC)cc2)[n+](C)c2ccccc21 | inactive |
| CSc1cccc(NC(=O)N2CCCC(CNS(=O)(=O)Cc3ccccc3)C2)c1 (stereo not given) | inactive |
| Cc1nc2ncnn2c(C)c1Cc1cccc(F)c1 | inactive |
| CC(C)=CCC/C(C)=C/CNC(=O)C[C@H]1C[C@H](C(=O)N2CCOCC2)[C@@]2(C)c3[nH]c4cc(CCC(=O)N(C)C)ccc4c3CCN2C1=O | inactive |
| O=C(Cn1cc(C(=O)C2CC2)c2ccccc21)Nc1ccccc1Cl | inactive |
| CCC(=O)c1cn(CC(=O)Nc2cccc(C)c2C)c2ccccc12 | inactive |
| CCN(CC)C(=S)Sc1c(-c2ccccc2)c2cc(Cl)ccc2[nH]c1=O | inactive |
| COc1ccc(NS(=O)(=O)c2ccc(NC(=O)C(CCSC)NC(N)=O)cc2)cc1 (stereo not given) | inactive |
| O=C(COC(=O)c1n[nH]c2ccccc12)Nc1ccc(S(=O)(=O)N2CCCC2)cc1 | inactive |
| COc1ccc(C(=O)NNC(=O)c2cccc(S(=O)(=O)N3CCOCC3)c2)cc1 | inactive |
| O=C(Nc1ccc(S(=O)(=O)N2CCN(Cc3ccccc3)CC2)cc1)c1cnccn1 | inactive |
| O=C(CCS(=O)(=O)c1ccccc1)Nc1nc2c(s1)CCCC2 | inactive |

| Structure (SMILES) | outcome |
| --- | --- |
| COc1ccccc1/C=C1\CCCC2=C1Nc1nnnn1C2c1ccccc1OC (stereo not given) | inactive |
| O=C(O)c1cccc(COc2ccccc2Cl)c1 | inactive |
| O=C(O)c1cccc(COc2ccc(CO)cc2Cl)c1 | inactive |
| CCN(CC)Cc1c(O)ccc2c1O/C(=C\C=C\c1ccccc1)C2=O | inactive |
| Cc1ccc(-c2ccc(/C=C3\C(=O)ON=C3c3ccccc3)o2)c([N+](=O)[O-])c1 | inactive |
| Cc1ccc(NC(=O)C2CCCN(S(=O)(=O)c3c(C)noc3C)C2)cc1 (stereo not given) | inactive |
| Cc1csc(=O)n1CCC(=O)N(C)Cc1c(F)cccc1Cl | inactive |
| CCn1cc(CNCc2cn(-c3ccccc3C)nc2-c2ccc(OC)c(F)c2)cn1 | inactive |
| CCN(CC)S(=O)(=O)c1ccc(N2CCOCC2)c(NC(=O)c2nn(C(C)C)c(=O)c3ccccc23)c1 | inactive |
| CCOC(=O)C1CCN(c2cc3c(cc2NC(=O)c2ccccc2Br)n(C)c(=O)n3C)CC1 | inactive |
| CC[C@]12c3[nH]c4cc(CCC(=O)N(C)C)ccc4c3CCN1C(=O)[C@@H](CC(=O)NC/C=C(\C)CCC=C(C)C)C[C@@H]2C(=O)N1CCN(C(=O)c2ccco2)CC1 | inactive |
| COc1ccc(-c2cc(C(F)(F)F)nc(S(=O)(=O)CCCC(=O)Nc3cccnc3Cl)n2)cc1OC | inactive |
| COc1ccc([C@H]2CC(=O)C=C(c3ccc4c(c3)OCO4)C2)cc1OC | inactive |
| COc1cc(C(=O)OCC(=O)NC2CCCCCC2)ccc1OCC(C)C | inactive |
| CC(=O)OCC(=O)[C@@]1(O)CC[C@H]2[C@@H]3CCC4=CC(=O)CC[C@]4(C)[C@H]3C(=O)C[C@@]21C | inactive |
| COc1ccc(S(=O)(=O)N2CCOCC2)cc1NC(=O)COC(=O)CC1CC2CCC1C2 (stereo not given) | inactive |
| Nc1c(Br)cc2c(c1Br)C(O)c1ccccc1-2 (stereo not given) | inactive |
| CN(C)c1ncnc2c1C(c1ccccc1)C(C)(C)O2 (stereo not given) | inactive |
| COc1cc(OC)cc(C(=O)OCC(=O)Nc2ccc(F)cc2F)c1 | inactive |
| COc1ccc(OC)c(NC(=O)c2cc(-c3cc(F)ccc3OCC3CCCO3)n[nH]2)c1 (stereo not given) | inactive |
